# Data as given in PubChem BioAssay (NCI).
# About 83,000 compounds went through this panel and 20% of them were active in at least one assay; those are over-represented in the sample as a whole.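 The test compound was applied at a single concentration to cells in 96-well plates for 48 hours, and percent growth was recorded.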 Calls of active or inactive are those of the source. Rule for the calls: active = growth percent below 10; inactive = the rest.
# System: HL-60(TB) leukemia
# Test: NCI-60 one-dose screen, 48 h (100 = growth as untreated, 0 = no growth, -100 = all killed)
# Conditions: 10 µM unless noted
row,Structure (SMILES),growth
1,c1csc(-c2c3ccc(=[N+]4CCCCC4)cc-3oc3cc(N4CCCCC4)ccc23)c1,-35.5% (active)
2,CN1CCN(Cn2nc(-c3cc(Cl)cc(Cl)c3Cl)oc2=S)CC1,82% (inactive)
3,COc1cc(C#Cc2ccc(=O)oc2C#Cc2ccccc2)cc(OC)c1OC,34.2% (inactive)
4,CO[C@H](C(=O)N[C@@H](CCCCNC(=O)OCc1ccccc1)C(=O)OC(C)(C)C)[C@@H]1Cc2cc3cc(OC4CC(OC5CC(O)C(O)C(C)O5)C(O)C(C)O4)c(C)c(O)c3c(O)c2C(=O)[C@H]1OC1CC(OC2CC(OC3CC(C)(O)C(O)C(C)O3)C(O)C(C)O2)C(O)C(C)O1 (some centres not stated),-0.249% (active)
5,O=c1nc2oc3ccc4ccccc4c3cc-2s1,-29.2% (active)
6,CC1CC=CCC1C1OCC(C)(C)CO1 (configuration not stated),91.8% (inactive)
7,C#CCN(Cc1ccc2nc(N)[nH]c(=O)c2c1)c1ccc(C(=O)NC(CCC(=O)O)C(=O)O)cc1 (configuration not stated),43.6% (inactive)
8,COc1ccc2c(O)cc3c(c2c1)[C@H](CCl)CN3C(=O)c1cc2cc(NC(=O)CCN3CCOCC3)ccc2[se]1,66% (inactive)
9,CC1=C(C(=O)Nc2ccc(F)cc2)C(c2ccc(Cl)cc2)C2=C(CC(C)(C)CC2=O)N1 (configuration not stated),104% (inactive)
10,COc1ccc(-c2cc(-c3cn(-c4cccc(Cl)c4)nc3-c3ccc(OC)cc3)on2)cc1,93.6% (inactive)
11,O=C(Nc1ccc(Cl)cc1)Nc1nc2ccc(OC(F)(F)F)cc2o1,83.3% (inactive)
12,Oc1c(-c2cc(C(F)(F)F)[nH]n2)cc(Cl)c(OCc2ccc(Cl)cc2)c1-c1ccc(Cl)c(C(F)(F)F)c1,-10.8% (active)
